Drawing on PubChem BioAssay, this text covers composite z-score and z-score for 25 molecules.

The subject of test [1] is XIP peptide (Xip251-270) binding. As to the kind of experiment: XIP fragment 251-270 binding compounds – biochemical, small-molecule microarray, fluorescence 635/667 nm, 0.1 µg/mL protein, primary screen (AID 1182). As to conditions: fluorescent protein binding, 635 nm, higher = more signal, called active from +8 up or from −8 down.
Test [2] concerns XIP peptide (Xip251-270). As to the kind of experiment: compounds binding XIP fragment 251-270 – biochemical, small-molecule microarray, fluorescence 635/667 nm, 0.5 µg/mL protein, primary screen (AID 1183). The conditions noted are these: fluorescence 635 nm, higher = more signal.
Test [3] is described as follows: blood-stage malaria parasite viability loss – strain 3D7, DAPI fluorescence, 100 nL, primary screen (AID 1184).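 Also: parasites grown inside human red blood cells in medium with human serum.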 The conditions noted are these: P. falciparum 3D7 growth, 3 d, higher = more signal.
The target of test [4] is Homeobox protein Hox-A13 (Mus musculus) (UniProt Q62424). As to the kind of experiment: disruptors of Hoxa13 oligonucleotide interaction – biochemical, fluorescence polarization, labeled oligonucleotide, primary screen (AID 1185). The conditions noted are these: Hoxa13:DNA binding, 15 min, higher = more signal, called active from +8 up or from −8 down.
Test [5] is described as follows: blockers of DNA damage checkpoint Chk1 activation – imaging, HeLa, hydroxyurea, phospho-Chk1 antibody, percent positive cells, primary screen (AID 1186). As to conditions: hydroxyurea-induced phospho-Chk1 immunofluorescence imaging, higher = more signal.
Test [6] is described as follows: blockers of DNA damage checkpoint Chk1 activation – imaging, HeLa, hydroxyurea, phospho-Chk1 nuclear intensity, primary screen (AID 1187). The conditions noted are these: hydroxyurea-induced phospho-Chk1 immunofluorescence imaging, higher = more signal.

The source made the active and inactive calls. Unless noted, no rule for the calls is given here.

Chain of Homeobox protein Hox-A13 (Mus musculus) (Q62424 whole entry, looked up): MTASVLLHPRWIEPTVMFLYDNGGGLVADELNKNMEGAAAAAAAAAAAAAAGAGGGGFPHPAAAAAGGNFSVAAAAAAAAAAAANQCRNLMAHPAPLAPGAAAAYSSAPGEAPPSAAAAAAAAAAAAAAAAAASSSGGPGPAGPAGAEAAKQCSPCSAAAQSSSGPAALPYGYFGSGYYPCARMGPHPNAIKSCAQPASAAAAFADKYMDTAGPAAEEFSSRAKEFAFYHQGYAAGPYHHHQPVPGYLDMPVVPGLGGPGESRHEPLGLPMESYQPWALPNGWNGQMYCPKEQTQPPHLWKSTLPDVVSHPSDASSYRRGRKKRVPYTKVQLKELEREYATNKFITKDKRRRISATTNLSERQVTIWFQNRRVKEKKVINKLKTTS

For `O=C/C=C/c1ccc(Cl)cc1`, the composite z-score was -1.5 (inactive) in test [1] and -0.314 in test [2]. The z-score in test [3] is 0.364; in test [4], 0.168 (inactive); in test [5], -0.0674 (inactive); in test [6], -0.659 (inactive).
As for `O=C1OCCC=C[C@H]2OC34C=CCN(Cc5ccccc5)C(=O)[C@H]3N(CCCCCO)C(=O)[C@@H]4C12` (stereo not given in full), the figures for the composite z-score in test [1] and in test [2] were 1.16 (inactive) and -0.0335, respectively. Moreover, the z-score in test [3] was 0.0195; in test [4], -4.46 (inactive); in test [5], -0.218 (inactive); in test [6], 0.534 (inactive).
As for `CCCCC=C[C@@H](NC(=O)c1ccco1)c1ccccc1`, the composite z-score in test [1] is 0.193 (inactive); in test [2], 0.511. Moreover, the z-score in test [3] is -1.19; in test [4], -0.806 (inactive); in test [5], -0.164 (inactive); in test [6], -0.7 (inactive).
As to `CCOC(=O)C[C@H]1[C@H](OC(=O)c2ccc(C(=O)c3ccccc3)cc2)[C@@H](NC(=O)C2CCCCC2)c2cc(OCCCO)ccc2N1C(=O)c1ccccc1`, the composite z-score in test [1] is -0.373 (inactive); in test [2] it was 0.186. Moreover, the z-score in test [3] was 0.863; in test [4] it was -2.97 (inactive); in test [5], 0.454 (inactive); in test [6], 0.0465 (inactive).
As to `[N-]=[N+]=NCc1ccccc1C[C@@]1(C(=O)NCC(O)CO)N=C(c2ccc(OCCCO)cc2)O[C@@H]1c1ccccc1CN=[N+]=[N-]` (stereo not given in full), the composite z-score is -0.0479 (inactive) in test [1] and 0.748 in test [2]. Further, the z-score in test [3] is -2.01; in test [4], -3.3 (inactive); in test [5], -0.0621 (inactive); in test [6], 0.0477 (inactive).
With `C=C(C(=O)CC[C@H](OC(C)=O)c1ccc(OCCO)cc1)C(C)C`, the values for the composite z-score in test [1] and in test [2] were 0.0512 (inactive) and 0.601, respectively. The z-score in test [3] was -2.57; in test [4] it was -3.14 (inactive); in test [5], 0.772 (inactive); in test [6] it was -0.0365 (inactive).
With `COCCOC(=O)N1C(=O)[C@@]2(c3cc(C#Cc4ccc(OC)cc4)ccc31)[C@H](C(=O)N1CCN(c3ncccn3)CC1)[C@H]1C(=O)O[C@H](c3ccccc3)[C@H](c3ccccc3)N1[C@@H]2c1ccc(O)cc1`, the composite z-score was 0.0853 (inactive) in test [1] and 0.481 in test [2]. Moreover, the z-score was -1.38 in test [3], 0.261 (inactive) in test [4], -0.0134 (inactive) in test [5] and -0.454 (inactive) in test [6].
On to `C=CC(COC(C)=O)NS(=O)(=O)c1ccc(Br)cc1` (stereo not given), for which the composite z-score was 0.264 (inactive) in test [1] and 0.231 in test [2]. Besides, the z-score in test [3] is 1.95; in test [4], -0.546 (inactive); in test [5], 0.363 (inactive); in test [6], 0.253 (inactive).
For the molecule `Cc1c(NC(=O)CC#N)c(=O)n(-c2ccccc2)n1C`, the figures for the composite z-score in test [1] and in test [2] were 0.248 (inactive) and 0.0029, respectively. The z-score in test [3] was -0.0049; in test [4], -0.631 (inactive); in test [5], 0.123 (inactive); in test [6] it was 0.239 (inactive).
Take `COC(=O)[C@@]1(Cc2ccccc2N=[N+]=[N-])COC(c2ccc(OCCCO)cc2)=N1`: the composite z-score is 1.25 (inactive) in test [1] and 0.66 in test [2]. Moreover, the z-score in test [3] was -0.82; in test [4], -5.06 (inactive); in test [5], 0.428 (inactive); in test [6], 0.135 (inactive).
Take `[N-]=[N+]=NCc1ccccc1C[C@]1(C(=O)O)N=C(c2ccc(OCCCO)cc2)O[C@H]1c1ccccc1CN=[N+]=[N-]`: the values for the composite z-score in test [1] and in test [2] were 0.218 (inactive) and 0.746, respectively. The z-score is -0.507 in test [3], -4.69 (inactive) in test [4], -0.0136 (inactive) in test [5] and 0.306 (inactive) in test [6].
In the case of `CCCCCCc1nc(CCCc2cc3c(c(CCCCCC)n2)[Si](C(C)C)(C(C)C)OC3)cc2c1[Si](C(C)C)(C(C)C)OC2`, the composite z-score is -0.53 (inactive) in test [1] and -0.442 in test [2]. Moreover, the z-score was -2.33 in test [3], -5.85 (inactive) in test [4], 0.28 (inactive) in test [5] and 0.382 (inactive) in test [6].
With `C=CCOC(=O)[C@@H]1[C@H]2C(=O)O[C@H](c3ccccc3)[C@H](c3ccccc3)N2[C@H](c2ccc(OCCOC(=O)[C@@H]3C[C@@H]4C(=O)NCC(=O)N4[C@@H]3c3cccc(OCCO)c3)cc2)[C@@]12C(=O)Nc1ccc(I)cc12`, the composite z-score was 0.567 (inactive) in test [1] and 0.765 in test [2]. The z-score in test [3] is -1.6; in test [4], 0.8 (inactive); in test [5], 1.07 (inactive); in test [6], 0.783 (inactive).
For `O=C(CS)NCCCCCCNC(=O)[C@H]1C[C@H]2C(=O)N3CCC[C@H]3C(=O)N2[C@H]1c1cccc(OCCO)c1`, the results for the composite z-score in test [1] and in test [2] were 0.517 (inactive) and 0.773, respectively. The z-score in test [3] is -0.0979; in test [4], -3.15 (inactive); in test [5] it was -0.188 (inactive); in test [6] it was -0.318 (inactive).
As to `O=C1O[C@H](c2ccccc2)[C@H](c2ccccc2)N2[C@H]1[C@@H](C(=O)O)[C@]1(C(=O)Nc3ccc(C#CC4(O)CCCCCC4)cc31)[C@H]2c1ccc(OCCO)cc1`, the values for the composite z-score in test [1] and in test [2] were 1.31 (inactive) and 0.599, respectively. Further, the z-score is 0.362 in test [3], -6.3 (inactive) in test [4], -0.125 (inactive) in test [5] and -0.198 (inactive) in test [6].
Turning to `CC(C)C(=C=CC[C@H](O)c1ccccc1OCCO)C[C@H](O)c1ccccn1`, the composite z-score in test [1] is 0.241 (inactive); in test [2] it was 0.0067. Also, the z-score is -1.41 in test [3], -4.79 (inactive) in test [4], 0.293 (inactive) in test [5] and 0.546 (inactive) in test [6].
As to `O=C1C2C=CC(C(O)c3ccc(B(O)O)cc3)N(Nc3ccccc3)C2C(=O)N1c1ccccc1` (stereo not given), the composite z-score in test [1] is 0.158 (inactive); in test [2], -0.197. Further, the z-score was -0.545 in test [3], -3.99 (inactive) in test [4], -0.149 (inactive) in test [5] and -0.329 (inactive) in test [6].
As to `CC(C)(C)N1CC=CC23O[C@@H]4/C=C\CCCOC(=O)C4[C@H]2C(=O)N(CCO)[C@@H]3C1=O` (stereo not given in full), the composite z-score in test [1] was -0.0146 (inactive); in test [2], 0.368. Further, the z-score in test [3] was -1.38; in test [4], -4.95 (inactive); in test [5], 0.205 (inactive); in test [6], 0.299 (inactive).
As for `C=CCC(OC(C)=O)[C@@H]1[C@@H](N(Cc2ccc(-c3ccccc3)cc2)C(=O)Cc2ccc(OC)cc2)c2cc(OCCCO)ccc2N1C(=O)c1ccc2ccccc2n1` (stereo not given in full), the composite z-score was 0.0404 (inactive) in test [1] and 0.219 in test [2]. Further, the z-score in test [3] was -2.87; in test [4], -1.25 (inactive); in test [5], -0.0117 (inactive); in test [6] it was 0.336 (inactive).
Take `CC1CC/C=C\[C@H]2OC34C=CCN(Cc5ccccc5)C(=O)[C@H]3N(CCCCCO)C(=O)[C@@H]4C2C(=O)O1` (stereo not given in full): the composite z-score was -0.0864 (inactive) in test [1] and 0.525 in test [2]. The z-score in test [3] was 1.65; in test [4] it was -5.11 (inactive); in test [5], -0.0458 (inactive); in test [6] it was -0.0669 (inactive).
For `COc1cc(C(O)C2C=CC3C(=O)N(c4ccccc4)C(=O)C3N2Nc2ccc(C#N)cc2)cc(OC)c1OC` (stereo not given), the composite z-score was 1.42 (inactive) in test [1] and 0.906 in test [2]. Besides, the z-score in test [3] is 0.162; in test [4] it was -4.55 (inactive); in test [5], 0.859 (inactive); in test [6] it was 0.668 (inactive).
Turning to `COC(=O)[C@@]1(Cc2ccc(OC)cc2)[C@H]2c3cc(C(=O)N4CCCC4)n(Cc4ccccn4)c3C[C@H]2CN1C(=O)c1ccccc1`, the composite z-score in test [1] was -0.22 (inactive); in test [2] it was 0.329. For the same molecule, the z-score in test [3] is -1.43; in test [4] it was -5.86 (inactive); in test [5] it was 0.613 (inactive); in test [6], 0.451 (inactive).
As to `C=CCC(OC(C)=O)[C@@H]1[C@@H](N(Cc2ccc(-c3ccccc3)cc2)C(=O)Cc2ccc(F)cc2)c2cc(OCCCO)ccc2N1C(=O)c1ccc2ccccc2n1` (stereo not given in full), the composite z-score was -0.517 (inactive) in test [1] and -0.32 in test [2]. Besides, the z-score in test [3] is -1.35; in test [4], -1.5 (inactive); in test [5], 0.344 (inactive); in test [6] it was -0.0849 (inactive).
As to `C=CCN1C(=O)[C@]2(O[C@H](CCO)[C@@H]([Si](C)(C)c3ccc(OC)cc3)[C@@H]2C)c2cc(NC(=O)[C@H](C)O)ccc21`, the composite z-score in test [1] was 1.46 (inactive); in test [2], 0.822. The z-score was -2.74 in test [3], -5.5 (inactive) in test [4], 1.42 (inactive) in test [5] and 0.436 (inactive) in test [6].
For the molecule `COCCOC(=O)N1C(=O)[C@@]2(c3cc(C#CCNC(N)=O)ccc31)[C@H](c1ccc(O)cc1)N1[C@H](c3ccccc3)[C@H](c3ccccc3)OC(=O)[C@H]1[C@@H]2C(=O)NC[C@H](O)c1ccccc1`, the composite z-score was 1.82 (inactive) in test [1] and 0.733 in test [2]. Also, the z-score in test [3] was -0.0916; in test [4], -3.19 (inactive); in test [5] it was -0.107 (inactive); in test [6] it was -0.369 (inactive).
